# Results reported in PMC5540273 (PLoS ONE, 2017).
# Read-outs that look alike come from different tables or passages of the source.
# Key:
# DYRK1B = conditions: n = 1
# DYRK2 = conditions: concentration: 1 μM, replicates: in singlicate; n = 1
# EGFR = conditions: concentration: 1 μM, replicates: in singlicate; n = 1
# EIF2AK1 = conditions: n = 1
# EPHA1 = conditions: concentration: 1 μM, replicates: in singlicate; n = 1
# EPHA2 = conditions: concentration: 1 μM, replicates: in singlicate; n = 1
# EPHA3 = conditions: concentration: 1 μM, replicates: in singlicate; n = 1
# EPHA4 = conditions: concentration: 1 μM, replicates: in singlicate; n = 1
# EPHA5 = conditions: concentration: 1 μM, replicates: in singlicate; n = 1
# EPHA6 = conditions: n = 1
# EPHA7 = conditions: concentration: 1 μM, replicates: in singlicate; n = 1
# EPHA8 = conditions: concentration: 1 μM, replicates: in singlicate; n = 1
# EPHB1 = conditions: concentration: 1 μM, replicates: in singlicate; n = 1
# EPHB2 = conditions: concentration: 1 μM, replicates: in singlicate; n = 1
# EPHB3 = conditions: concentration: 1 μM, replicates: in singlicate; n = 1
# EPHB4 = conditions: concentration: 1 μM, replicates: in singlicate; n = 1
# EPHB6 = conditions: concentration: 1 μM, replicates: in singlicate; n = 1
# ERBB2 = conditions: concentration: 1 μM, replicates: in singlicate; n = 1
# ERBB3 = conditions: concentration: 1 μM, replicates: in singlicate; n = 1
# ERBB4 = conditions: concentration: 1 μM, replicates: in singlicate; n = 1
# [1] = concentration: 1 μM, replicates: in singlicate
# 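Note: KINOMEscan kinase panel screen.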
compound,measurement,setting,value
COc1ccc(C2=C(Nc3cccc(O)c3)C(=O)NC2=O)cc1 [SB-390766],%Inh,DYRK1B; [1],100%
same,%Inh,DYRK2,30%
same,%Inh,EGFR,32%
same,%Inh,EIF2AK1; [1],5%
same,%Inh,EPHA1,11%
same,%Inh,EPHA2,0%
same,%Inh,EPHA3,0%
same,%Inh,EPHA4,0%
same,%Inh,EPHA5,0%
same,%Inh,EPHA6; [1],0%
same,%Inh,EPHA7,4%
same,%Inh,EPHA8,11%
same,%Inh,EPHB1,9%
same,%Inh,EPHB2,87%
same,%Inh,EPHB3,5%
same,%Inh,EPHB4,0%
same,%Inh,EPHB6,10%
same,%Inh,ERBB2,11%
same,%Inh,ERBB3,0%
same,%Inh,ERBB4,12%
CCn1cnc2c(NCc3ccccc3)ncnc21 [SKF-96418],%Inh,DYRK1B; [1],37%
same,%Inh,DYRK2,15%
same,%Inh,EGFR,0%
same,%Inh,EIF2AK1; [1],0%
same,%Inh,EPHA1,0%
same,%Inh,EPHA2,0%
same,%Inh,EPHA3,0%
same,%Inh,EPHA4,7%
same,%Inh,EPHA5,0%
same,%Inh,EPHA6; [1],0%
same,%Inh,EPHA7,0%
same,%Inh,EPHA8,0%
same,%Inh,EPHB1,0%
same,%Inh,EPHB2,0%
same,%Inh,EPHB3,0%
same,%Inh,EPHB4,0%
same,%Inh,EPHB6,0%
same,%Inh,ERBB2,24%
same,%Inh,ERBB3,28%
same,%Inh,ERBB4,4%
CC(C)NCC(Cc1ccccc1)NC(=O)c1cc(Br)c(-c2ccnc3[nH]ccc23)s1.Cl.Cl (centres unmarked) [GSK1383281],%Inh,DYRK1B; [1],29%
same,%Inh,DYRK2,33%
same,%Inh,EGFR,26%
same,%Inh,EIF2AK1; [1],0%
same,%Inh,EPHA1,6%
same,%Inh,EPHA2,0%
same,%Inh,EPHA3,8%
same,%Inh,EPHA4,0%
same,%Inh,EPHA5,0%
same,%Inh,EPHA6; [1],0%
same,%Inh,EPHA7,0%
same,%Inh,EPHA8,0%
same,%Inh,EPHB1,16%
same,%Inh,EPHB2,0%
same,%Inh,EPHB3,2%
same,%Inh,EPHB4,2%
same,%Inh,EPHB6,6%
same,%Inh,ERBB2,16%
same,%Inh,ERBB3,0%
same,%Inh,ERBB4,10%
Cl.O=C(Nc1ccc(Oc2ccc3[nH]c(NC(=O)c4ccco4)nc3c2)cc1)Nc1cc(C(F)(F)F)ccc1F [GW683134],%Inh,DYRK1B; [1],6%
same,%Inh,DYRK2,0%
same,%Inh,EGFR,44%
same,%Inh,EIF2AK1; [1],4%
same,%Inh,EPHA1,91.8%
same,%Inh,EPHA2,95.2%
same,%Inh,EPHA3,20%
same,%Inh,EPHA4,93.6%
same,%Inh,EPHA5,48%
same,%Inh,EPHA6; [1],96.4%
same,%Inh,EPHA7,86%
same,%Inh,EPHA8,99.5%
same,%Inh,EPHB1,70%
same,%Inh,EPHB2,72%
same,%Inh,EPHB3,24%
same,%Inh,EPHB4,60%
same,%Inh,EPHB6,93.7%
same,%Inh,ERBB2,9%
same,%Inh,ERBB3,0%
same,%Inh,ERBB4,29%
CN(c1ccc(NC(=O)Nc2cccc(Cl)c2)cc1)c1ccnc(N)n1.Cl [GW830707],%Inh,DYRK1B; [1],14%
same,%Inh,DYRK2,14%
same,%Inh,EGFR,10%
same,%Inh,EIF2AK1; [1],0%
same,%Inh,EPHA1,8%
same,%Inh,EPHA2,18%
same,%Inh,EPHA3,15%
same,%Inh,EPHA4,17%
same,%Inh,EPHA5,33%
same,%Inh,EPHA6; [1],48%
same,%Inh,EPHA7,40%
same,%Inh,EPHA8,22%
same,%Inh,EPHB1,34%
same,%Inh,EPHB2,36%
same,%Inh,EPHB3,62%
same,%Inh,EPHB4,61%
same,%Inh,EPHB6,76%
same,%Inh,ERBB2,0%
same,%Inh,ERBB3,17%
same,%Inh,ERBB4,29%
COc1cccc(NC(=O)NCCNc2ccnc(Nc3ccc(F)cc3)n2)c1 [GSK1379879],%Inh,DYRK1B; [1],25%
same,%Inh,DYRK2,0%
same,%Inh,EGFR,43%
same,%Inh,EIF2AK1; [1],0%
same,%Inh,EPHA1,52%
same,%Inh,EPHA2,27%
same,%Inh,EPHA3,0%
same,%Inh,EPHA4,0%
same,%Inh,EPHA5,0%
same,%Inh,EPHA6; [1],0%
same,%Inh,EPHA7,0%
same,%Inh,EPHA8,2%
same,%Inh,EPHB1,5%
same,%Inh,EPHB2,0%
same,%Inh,EPHB3,8%
same,%Inh,EPHB4,19%
same,%Inh,EPHB6,14%
same,%Inh,ERBB2,39%
same,%Inh,ERBB3,24%
same,%Inh,ERBB4,20%
COc1cc(Nc2nccc(N3CCC(NC(=O)Nc4ccc5c(c4)OCO5)C3)n2)cc(OC)c1OC (centres unmarked) [GSK1379766],%Inh,DYRK1B; [1],0%
same,%Inh,DYRK2,0%
same,%Inh,EGFR,0%
same,%Inh,EIF2AK1; [1],0%
same,%Inh,EPHA1,14%
same,%Inh,EPHA2,0%
same,%Inh,EPHA3,0%
same,%Inh,EPHA4,7%
same,%Inh,EPHA5,0%
same,%Inh,EPHA6; [1],4%
same,%Inh,EPHA7,0%
same,%Inh,EPHA8,3%
same,%Inh,EPHB1,7%
same,%Inh,EPHB2,0%
same,%Inh,EPHB3,6%
same,%Inh,EPHB4,0%
same,%Inh,EPHB6,97.6%
same,%Inh,ERBB2,0%
same,%Inh,ERBB3,0%
same,%Inh,ERBB4,31%
Cn1cc(-c2ccc3c(c2)CCN3C(=O)Cc2cc(F)cc(C(F)(F)F)c2)c2c(N)ncnc21 [GSK2635225],%Inh,DYRK1B; [1],0%
same,%Inh,DYRK2,4%
same,%Inh,EGFR,23%
same,%Inh,EIF2AK1; [1],22%
same,%Inh,EPHA1,21%
same,%Inh,EPHA2,11%
same,%Inh,EPHA3,26%
same,%Inh,EPHA4,0%
same,%Inh,EPHA5,0%
same,%Inh,EPHA6; [1],17%
same,%Inh,EPHA7,2%
same,%Inh,EPHA8,2%
same,%Inh,EPHB1,21%
same,%Inh,EPHB2,15%
same,%Inh,EPHB3,12%
same,%Inh,EPHB4,8%
same,%Inh,EPHB6,44%
same,%Inh,ERBB2,10%
same,%Inh,ERBB3,0%
same,%Inh,ERBB4,0%
Cc1cc(-c2ccnc(Nc3cccc(C#N)c3)n2)cc(C)c1O [GSK1440913],%Inh,DYRK1B; [1],51%
same,%Inh,DYRK2,61%
same,%Inh,EGFR,38%
same,%Inh,EIF2AK1; [1],0%
same,%Inh,EPHA1,27%
same,%Inh,EPHA2,24%
same,%Inh,EPHA3,4%
same,%Inh,EPHA4,13%
same,%Inh,EPHA5,0%
same,%Inh,EPHA6; [1],13%
same,%Inh,EPHA7,18%
same,%Inh,EPHA8,21%
same,%Inh,EPHB1,18%
same,%Inh,EPHB2,19%
same,%Inh,EPHB3,18%
same,%Inh,EPHB4,16%
same,%Inh,EPHB6,90.3%
same,%Inh,ERBB2,27%
same,%Inh,ERBB3,7%
same,%Inh,ERBB4,0%
Cn1cc(-c2cnc(N)c3c(-c4ccc5c(c4)CCN5C(=O)Cc4ccccc4)csc23)cn1 [GSK2593074],%Inh,DYRK1B; 1 µM,0%
same,%Inh,DYRK2,8%
same,%Inh,EGFR,3%
same,%Inh,EIF2AK1; 1 µM,7%
same,%Inh,EPHA1,11%
same,%Inh,EPHA2,0%
same,%Inh,EPHA3,0%
same,%Inh,EPHA4,11%
same,%Inh,EPHA5,0%
same,%Inh,EPHA6; 1 µM,11%
same,%Inh,EPHA7,6%
same,%Inh,EPHA8,8%
same,%Inh,EPHB1,6%
same,%Inh,EPHB2,2%
same,%Inh,EPHB3,4%
same,%Inh,EPHB4,9%
same,%Inh,EPHB6,98.3%
same,%Inh,ERBB2,0%
same,%Inh,ERBB3,4%
same,%Inh,ERBB4,0%
